From PubChem BioAssay AID1645859 (Buhrlage Lab, Dana-Farber Cancer Institute and Novartis …, 2021)
About 95 (0.2%) of roughly 47,000 compounds were called active. Cut-off read from the data, not from the text of the source: active = inhibition above about 30%; inactive = the rest. The entries come from a sample that favours actives as a whole.

target: Ubiquitin carboxyl-terminal hydrolase isozyme L1 (Homo sapiens) (UniProt P09936); experiment: blocks human UCHL1 ubiquitin-rhodamine cleavage (AID 1645859); conditions: purified UCHL1, Ub-rhodamine cleavage fluorescence; at 20 µM; active compounds read high
Sequence (P09936 whole entry, looked up): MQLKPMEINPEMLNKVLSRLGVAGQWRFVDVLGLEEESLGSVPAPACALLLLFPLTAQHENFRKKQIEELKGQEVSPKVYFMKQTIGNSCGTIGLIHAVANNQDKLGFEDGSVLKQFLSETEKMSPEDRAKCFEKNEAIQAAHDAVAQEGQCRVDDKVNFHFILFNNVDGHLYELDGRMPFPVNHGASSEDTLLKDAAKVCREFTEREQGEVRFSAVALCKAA

inhibition, inactive:
CC(C)Cc1ncc(CCCN=C(N)N)[nH]c1=O -8.33%, CNC(=O)C1Cc2ccccc2N1S(=O)(=O)c1cccnc1 (stereo unspecified) -8.34%, CCN1CCN(c2ncc(C(=O)Nc3ccc(F)cc3)c(C)n2)CC1 -0.515%, CN(C(=O)CC(NC(=O)c1ccccc1)(c1ccccc1)c1ccccc1)c1ccccc1 1.79%, Cc1cnn(CC2CCCCN2C(=O)Cc2c(C)noc2Cl)c1 (stereo unspecified) 0.232%, Cc1ccc(Cn2cc(-c3noc(-c4ccccn4)n3)nn2)cc1 -0.677%, Cc1nc2ccccc2n1CC(O)c1ccccc1 (stereo unspecified) -0.449%, O=C(c1noc2ccc(S(=O)(=O)N3CCCC3)cc12)N1CCCC1 0.984%, CCOC(=O)C1=C(COc2ccccc2C#N)NC(=O)NC1C (stereo unspecified) -3.02%, CNCC(=O)N1CCCC(c2nc(C)cc(Nc3cccc(C)n3)n2)C1 (stereo unspecified) 0.00326%, COc1ccc(NC(=O)CN(C)C(=O)c2ccc3c(c2)nnn3C)cc1 2.41%, O=C(C1CCCN(c2cnc3nccnc3c2)C1)N1CCCCCC1 (stereo unspecified) -42.4%, CCCOc1ccnc2c1c(=O)n(CC(=O)NC1CCCC1)c(=O)n2C -3.9%, CCc1cnc(N2CCC3(CC2)CC(Oc2cccnc2)C3)nc1 -4.29%, Cc1nc(C2CCN(C(=O)C(C)(C)C)CC2)cc(N2C(=O)OCC2C(C)C)n1 (stereo unspecified) -3.66%, Cc1cc(C)c(NC(=O)CCN2C(=O)c3cccnc3Sc3ccccc32)c(C)c1 -0.793%, O=C(Nc1ccc2c(c1)CCC2)N1CCc2c(nc(-c3ccccc3)[nH]c2=O)C1 -2.41%, C=C1CCC2[C@](C)(CCC[C@]2(C)C(=O)OC)[C@H]1CCc1ccoc1/C=C/C(=O)O (stereo partly specified) 9.97%, Cc1ccc(CS(=O)(=O)c2cn(CC(=O)NCc3cccnc3)c3ccccc23)cc1 1.32%, Cc1ccc(C(=O)N2CCN3Cc4ccccc4N(C)CC3C2)cc1 (stereo unspecified) -155%, Cc1ccc(S(=O)(=O)N2CCC(c3nc(C(=O)N(C)C)c(C)o3)CC2)c(C)c1 -3.64%, Cn1cccc1/C(C#N)=C\c1ccc2c(c1)OCO2 12.5%, Cc1cc(-c2noc(-c3cc4ccccc4oc3=O)n2)c2ccccc2n1 -0.979%, O=C1CC2(C(=O)N(Cc3cccc(Cl)c3)c3ccccc32)c2cn[nH]c2N1 (stereo unspecified) -5.23%, c1coc(CNc2nc(Nc3cccc4ccccc34)nc3ccccc23)c1 5.02%, Cn1c(=O)c2c(-c3ccc(C(C)(C)C)cc3)n(-c3ccccc3Cl)cc2n(C)c1=O 3.67%, COc1ccc(C(=O)N2CCCC(c3ccnc(=O)[nH]3)C2)cn1 (stereo unspecified) -1.26%, O=C1OCC2=C1C(c1ccccc1)CC(=O)N2c1cccc(F)c1 (stereo unspecified) -0.0471%, O=C1CC2(C(=O)Nc3ccccc32)c2cnn(-c3ccccc3Cl)c2N1 (stereo unspecified) -0.024%, O=C(Cn1cc(SCc2cccc(F)c2)c2ccccc21)N1CCCCCC1 7.23%, COc1ccc(CN=C2NS(=O)(=O)C(c3ccc(F)cc3)=C2C)cc1OC -4.12%
